Results filed as inconclusive are left out. Calls of active or inactive are those of the source. Unless noted, the call rests on the fitted dose curve; in most records, active means well fitted curve in the direction sought with a large enough effect in the repeat runs; inconclusive means weak or mixed curves; inactive means no such curve, though single readings can be large; an effect the other way counts as inactive or inconclusive.
How the values were obtained:
[1] = qHTS assay to identify small molecule antagonists of the estrogen related receptor (ERR) signaling pathway - cell viability counter screen (AID 1224818); further: series mostly up to about 46 µM
Outline: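 Fluorescence from CellTiter-Fluor, read 30 min after reagent addition at 37 C, measured viability of ERR cells exposed to compounds for 17.5 h. Cells had settled 6 h before dosing.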

[2] = qHTS assay to identify small molecule antagonists of the estrogen related receptor (ERR) signaling pathway (AID 1224819; further: nearly all actives have a fitted effect of over 50% in size; further: potency means the concentration at half of the fitted maximal effect)
Outline: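 Luminescence readout (One-Glo, 30 min, RT) of ERR cell line after 18 h compound exposure at 37 C; cells seeded 2,000/well, pre-incubated 6 h, compounds pinned from DMSO stocks.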

[3] = qHTS assay to identify small molecule agonists of the estrogen related receptor (ERR) signaling pathway (AID 1224820)
Outline: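 Following a 6 h settling period, 2,000 ERR cells per well receive DMSO-dissolved compounds by pin tool and incubate 18 h at 37 C; agonist activity is scored from One-Glo luminescence read 30 min post-addition.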

[4] = system: estrogen-related receptor alpha (ERRalpha) with PGC-1alpha coactivator, human; assay: qHTS assay to identify small molecule antagonists of the estrogen related receptor signaling pathway with the pleiotropic PPARgamma coactivator (PGC) (AID 1224821; calls by dose curve;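 further: series mostly up to about 46 µM; lower luminescence signal means antagonism of PGC/ERR signalling; nearly all actives have a fitted effect of over 50% in size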)
Outline: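 Screening used NTP's PGC/ERR cells, dosed via pin tool with compound in DMSO alongside positive and negative controls. After 18 h at 37 C, One-Glo reagent sat 30 min at room temperature before luminescence detection.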

[5] = qHTS assay to identify small molecule antagonists of the estrogen related receptor signaling pathway with the pleiotropic PPARgamma coactivator (PGC) cell viability counter screen (AID 1224822; further: series mostly up to about 46 µM)
Outline: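 Fluorescence read-out of CellTiter-Fluor after 30 min at 37 C; PGC/ERR cells, 2,000 per well, had been exposed to DMSO-dissolved compounds for 17.5 h following a 6 h pre-incubation.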

[6] = qHTS assay to identify small molecule agonists of the estrogen related receptor signaling pathway with the pleiotropic PPARgamma coactivator (PGC) (AID 1224823)
Outline: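 In this quantitative high-throughput screen, an 18 h, 37 C treatment of PGC/ERR cells with compounds in DMSO preceded a One-Glo luminescence read taken after 30 min at room temperature.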

Measured: Potency

Clc1ccc(N2CC3CCC(C2)N3)nn1
inactive: all assays above

NC(N)=NOCC[C@H](N)C(=O)O
inactive: all assays above

C=CCN1C[C@@H](C)N([C@H](c2ccc(C(=O)N(CC)CC)cc2)c2cccc(OC)c2)C[C@@H]1C
active: [2] 26.6 µM
inactive: all other assays above

C[C@H](N)Cc1cccc(C(F)(F)F)c1
inactive: all assays above

C[N+](C)(C)CC#CCOC(=O)Nc1cccc(Cl)c1
inactive: all assays above

CC(N)[C@H](O)c1ccc(O)c(O)c1 (stereo partly drawn)
inactive: all assays above

COc1ccc2[nH]cc(CCN)c2c1
inactive: all assays above

C[C@@H](N)Cc1cnc[nH]1
inactive: all assays above

CC(=O)OCC1=C(C(=O)[O-])N2C(=O)[C@@H](NC(=O)CCC[C@@H](N)C(=O)[O-])[C@H]2SC1.[Zn+2]
inactive: all assays above

CN1CCC(c2c[nH]c3ccc(O)cc23)CC1
inactive: all assays above

CC(C)(C)c1o[nH]c(=O)c1CC(N)C(=O)O (stereo not drawn)
inactive: all assays above

NC(N)=NOCCC(N)C(=O)O (stereo not drawn)
inactive: all assays above

C[N+](C)(C)CCOC(=O)CBr
inactive: all assays above

CCCN(CCC)[C@@H]1CCc2cccc(O)c2C1
inactive: all assays above

CC(N)c1cccc(Cl)c1Cl (stereo not drawn)
inactive: all assays above

NCC(O)c1cc(O)c(O)cc1F (stereo not drawn)
inactive: all assays above

CCCN(CCC)[C@H]1CCc2c(F)ccc(O)c2C1
inactive: all assays above

NC(CP(=O)(O)O)C(=O)O (stereo not drawn)
inactive: all assays above

— PubChem BioAssay (Tox21)
